In PubChem BioAssay one finds outcome, inhibition and activation data, which are given here for 15 compounds.

For part of these data: Measured potencies and affinities stand elsewhere. Activity calls are given as the source filed them.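 Rule for the calls, unless noted: active = primary screen hit whose fluorescence ratio, in both repeats, exceeds the weak agonist control mean by 3 SD; inactive = the rest.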

For assay [1], the system named is TRPC4 beta (transient receptor potential cation channel C4), mouse. Kind of assay: activators of mouse TRPC4 channel, confirmation, cell-based, Fluo4 calcium, HEK293 TRPC4beta/mu-opioid, duplicates, 10 µM (AID 2426;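 active = fluorescence ratio normalized to control raised more than 50% in primary screen plus both repeat runs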). The settings on record: Fluo4 calcium fluorescence, at 10 µM; hits give high values.
The subject of assay [2] is transient receptor potential cation channel C4 beta (TRPC4), mouse. Kind of assay: activators of mouse TRPC4 channel, confirmation, cell-based, second round, Fluo4, HEK293 TRPC4beta/mu-opioid, 1 µM (AID 2461;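 active = primary screen active and over 50% activation in each of two duplicate runs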). The settings on record: Fluo4 calcium fluorescence, at 1 µM; hits give high values.
For assay [3], the system named is TRPC4 (transient receptor potential cation channel C4 beta), mouse. The experiment in a line: positive allosteric modulators of mouse TRPC4, confirmation, cell-based, second round, Fluo-4, HEK293 TRPC4beta/mu-opioid, 1 µM (AID 2554). The settings on record: DAMGO EC20, Fluo-4 calcium flux, at 1 µM; hits give high values. (In general: Calcium assays in cells follow changes in intracellular calcium, usually with a dye or a luminescent sensor.)

The test system of assay [4] is TRPC4 beta (transient receptor potential cation channel C4), mouse. The experiment in a line: positive allosteric modulators of mouse TRPC4, confirmation, cell-based, Fluo-4, HEK293 TRPC4beta/mu-opioid (AID 2555;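 active = primary screen hit whose calcium fluorescence ratio, in both repeats, exceeds the weak agonist control mean by 3 SD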). The settings on record: DAMGO EC20, Fluo-4 calcium flux, at 10 µM; hits give high values.
For assay [5], the target named is Short transient receptor potential channel 4 (Mus musculus) (UniProt Q9QUQ5). The experiment in a line: inhibitors of mouse TRPC4 channel, confirmation, cell-based, Fluo4, HEK293 TRPC4beta/mu-opioid (AID 2636;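 active = calcium signal cut by more than 3 SD below the full-agonist control yet still positive, in both repeats and the earlier primary screen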). The settings on record: DAMGO, Fluo4 calcium flux, at 10 µM; hits give high values.
Chain of Short transient receptor potential channel 4 (Mus musculus) (Q9QUQ5 whole entry, looked up): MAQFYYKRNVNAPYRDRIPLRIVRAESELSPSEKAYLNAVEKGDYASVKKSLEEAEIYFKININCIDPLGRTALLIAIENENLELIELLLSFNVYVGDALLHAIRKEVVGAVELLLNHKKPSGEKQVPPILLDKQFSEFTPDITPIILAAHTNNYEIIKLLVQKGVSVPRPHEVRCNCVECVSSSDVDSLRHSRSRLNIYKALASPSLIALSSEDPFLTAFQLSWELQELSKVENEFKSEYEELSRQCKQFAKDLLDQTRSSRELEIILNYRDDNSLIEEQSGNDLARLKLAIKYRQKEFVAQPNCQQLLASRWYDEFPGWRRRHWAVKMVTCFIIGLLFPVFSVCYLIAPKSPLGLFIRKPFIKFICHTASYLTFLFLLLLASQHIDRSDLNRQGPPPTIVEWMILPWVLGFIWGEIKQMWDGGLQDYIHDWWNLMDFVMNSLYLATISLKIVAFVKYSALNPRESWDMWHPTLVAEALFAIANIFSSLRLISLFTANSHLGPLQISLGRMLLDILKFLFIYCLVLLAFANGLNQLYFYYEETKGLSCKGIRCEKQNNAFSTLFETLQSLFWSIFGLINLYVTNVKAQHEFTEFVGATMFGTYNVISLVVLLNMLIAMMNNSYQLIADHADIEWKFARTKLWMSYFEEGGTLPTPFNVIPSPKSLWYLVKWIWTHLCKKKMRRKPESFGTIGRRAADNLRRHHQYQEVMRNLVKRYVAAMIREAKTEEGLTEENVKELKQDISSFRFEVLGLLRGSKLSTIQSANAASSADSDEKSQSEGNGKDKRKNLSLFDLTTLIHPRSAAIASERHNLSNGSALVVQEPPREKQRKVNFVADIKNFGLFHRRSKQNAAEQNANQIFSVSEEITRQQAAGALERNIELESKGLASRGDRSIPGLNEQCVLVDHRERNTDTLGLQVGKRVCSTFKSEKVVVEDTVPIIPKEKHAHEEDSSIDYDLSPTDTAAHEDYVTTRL
Assay [6] has the same target. The experiment in a line: inhibitors of mouse TRPC4 channel, confirmation, cell-based, second round, Fluo4, HEK293 TRPC4beta/mu-opioid, 1 µM (AID 2637;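 active = calcium signal ratio cut to more than 3 SD under the fully stimulated control mean yet still positive, in both repeats and the primary screen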;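 for inhibition: percent of integrated ratio relative to wells lacking test compound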). To be noted: Fluo4 calcium flux, DAMGO, at 1 µM; hits give high values.
Assay [7] has the same target. Kind of assay: mouse TRPC4 channel activators, dose response, cell-based, HEK293 TRPC4/mu-opioid, Fluo-4 calcium (AID 434937;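 active = primary screen activator hit with a dose response curve and TRPC4 channel activation at any tested dose; inactive = no activation, no dose response, or not a primary hit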).
For assay [8] the target is unchanged. Kind of assay: TRPC4 positive allosteric modulators, dose response, cell-based, HEK293 TRPC4/mu-opioid, Fluo-4 calcium, EC20 DAMGO (AID 434941;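 active = earlier screen potentiator hit that boosts the TRPC4 ion channel at some dose, with a dose response; inactive = no potentiation, no dose response, or not a prior hit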;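 note: calcium entry triggered by an EC20 dose of DAMGO at the co-expressed mu-opioid receptor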).
Assay [9] deals with Short transient receptor potential channel 6 (Mus musculus) (UniProt Q61143). The experiment in a line: inhibition of mouse TRPC6 channel, confirmation, selectivity assay for TRPC4 inhibitor project, cell-based, HEK293, membrane potential dye, duplicate (AID 434948;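 active = active in primary screen and both duplicates, each dropping signal beyond three positive-control SD with fluorescence still positive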). To be noted: HEK293 TRPC6, membrane potential dye fluorescence, at 10 µM, stimulated with maximal-effect acetylcholine; hits give high values.
Chain of Short transient receptor potential channel 6 (Mus musculus) (Q61143 whole entry, looked up): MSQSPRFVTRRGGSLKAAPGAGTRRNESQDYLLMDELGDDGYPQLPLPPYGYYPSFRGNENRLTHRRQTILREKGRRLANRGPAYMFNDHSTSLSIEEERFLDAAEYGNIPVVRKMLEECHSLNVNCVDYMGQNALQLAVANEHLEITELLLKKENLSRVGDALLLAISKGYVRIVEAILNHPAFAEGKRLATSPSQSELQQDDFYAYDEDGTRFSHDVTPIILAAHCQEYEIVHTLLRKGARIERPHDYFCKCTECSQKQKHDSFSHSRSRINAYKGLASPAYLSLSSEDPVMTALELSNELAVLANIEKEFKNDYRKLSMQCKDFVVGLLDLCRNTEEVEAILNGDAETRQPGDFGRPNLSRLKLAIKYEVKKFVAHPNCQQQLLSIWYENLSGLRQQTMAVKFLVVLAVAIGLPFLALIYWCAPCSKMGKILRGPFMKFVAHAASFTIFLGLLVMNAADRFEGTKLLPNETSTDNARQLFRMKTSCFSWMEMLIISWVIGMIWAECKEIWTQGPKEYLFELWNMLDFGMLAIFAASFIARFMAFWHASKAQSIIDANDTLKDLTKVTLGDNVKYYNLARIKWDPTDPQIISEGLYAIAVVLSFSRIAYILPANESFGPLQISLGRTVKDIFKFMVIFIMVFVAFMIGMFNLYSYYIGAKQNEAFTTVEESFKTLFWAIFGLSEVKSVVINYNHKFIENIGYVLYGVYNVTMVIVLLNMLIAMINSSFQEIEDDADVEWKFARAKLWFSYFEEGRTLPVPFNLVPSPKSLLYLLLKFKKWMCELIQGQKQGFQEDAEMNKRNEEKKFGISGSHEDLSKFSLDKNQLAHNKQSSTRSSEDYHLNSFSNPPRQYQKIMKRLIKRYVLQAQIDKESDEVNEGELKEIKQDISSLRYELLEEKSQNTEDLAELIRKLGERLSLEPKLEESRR

Assay [10] shares this target. The experiment in a line: activation of mouse TRPC6 channel, confirmation, selectivity assay for TRPC4 activator project, cell-based, HEK293, membrane potential dye, duplicate (AID 434950;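 active = membrane potential signal rise above negative control mean plus 3 SD in both duplicates, also active in the earlier TRPC4 screen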;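 for activation: 0% = buffer only wells and 100% = acetylcholine maximal-effect wells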). To be noted: HEK293 TRPC6, membrane potential fluorescence, at 10 µM; hits give high values.
The target is the same in assay [11]. The experiment in a line: TRPC6 potentiation by TRPC4 potentiator hits, confirmation, selectivity assay for TRPC4 potentiator project, HEK293 cells, membrane potential dye, duplicate (AID 434952;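 active = compound raising the membrane signal above positive-control mean plus 3 SD in both repeats, and a primary screen hit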). The settings on record: HEK293 TRPC6, membrane potential dye fluorescence, at 10 µM, maximal acetylcholine added after compound; hits give high values.
Assay [12] addresses Short transient receptor potential channel 4 (Mus musculus) (UniProt Q9QUQ5). The experiment in a line: calcium flux activators in TRPC4/5HT1a cells, counter-screen for TRPC4 activator project, cell-based, second counter screen, HEK293 TRPC4/5HT1a, Fluo-4 (AID 434977;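 active = calcium signal rise above buffer-control mean plus 5 SD in both duplicates, and also a hit in the primary screen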). The settings on record: Fluo-4 calcium flux, at 10 µM; hits give high values.
Assay [13] is described as follows: calcium flux inhibitors in TRPC4/5HT1a cells, confirmation, counter-screen for TRPC4 inhibitor project, cell-based, second counter screen, HEK293 TRPC4/5HT1a, Fluo-4 (AID 434978;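 active = primary screen active whose calcium signal fell more than 3 SD beyond the full-serotonin control mean in both duplicate plates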;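 for outcome: serotonin given first at submaximal then at maximal dose after compound preincubation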). To be noted: Fluo-4 calcium flux, at 10 µM, serotonin added to trigger calcium flux; hits give high values.
The subject of assay [14] is TRPC4 (mouse), co-expressed with 5HT1a in HEK293. Kind of assay: calcium flux potentiators in TRPC4/5HT1a cells, confirmation, counter-screen for TRPC4 potentiator project, cell-based, second counter screen, HEK293 TRPC4/5HT1a, Fluo-4 (AID 434979;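 active = signal rise over 3 SD above mean of control wells given weak agonist, in both repeats and first screen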). To be noted: Fluo-4 calcium flux, at 10 µM, serotonin added at its EC20 dose; hits give high values.
The nature of assay [15]: calcium flux activation in mu-opioid HEK293 cells, confirmation, counter-screen for TRPC4 activator project, cell-based, HEK293 mu-opioid receptor line (AID 449723;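 active = hit in primary screen, with calcium signal over 5 SD above buffer well mean in both duplicates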;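 note: counter screen cells carry the mu-opioid receptor alone and lack TRPC4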). To be noted: Fluo-4 calcium fluorescence, at 10 µM; hits give high values.
Assay [16] is described as follows: calcium flux enhancement in mu-opioid HEK293 cells, confirmation, counter-screen for TRPC4 allosteric potentiator project, cell-based, HEK293 mu-opioid receptor line (AID 449724;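 active = calcium signal rise more than 3 SD above the low-dose agonist control mean, in both duplicate plates and the primary screen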;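 note: HEK293 cells carrying mu-opioid receptor only with no TRPC4 channel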). To be noted: Fluo-4 calcium flux, at 10 µM, compound added before EC20 DAMGO stimulus; hits give high values.

Usually inhibition stands for the relative decrease from the control value, in per cent.

As for `CCCCC(CC)c1nnc(NC(=O)c2cccs2)s1` (stereo not given), the result in assay [1], in assay [2], in assay [3], in assay [4], in assay [6] and in assay [7] was inactive. Also, the result in assay [8], in assay [9], in [10], in assay [11], in [12] and in [14] was inactive. Moreover, the result in assay [15] and in [16] was inactive. Further, the inhibition was 90% (active) in assay [5] and 40.9% (active) in assay [13].
In the case of `CCCC[n+]1c2ccccc2cc2ccccc21`, the outcome in [1], in assay [2], in [3], in [4], in [7] and in assay [8] was inactive. For the same compound, the compound was called inactive in assay [9], in assay [10], in assay [11], in [12], in [14] and in [15]. Further, in assay [16], the result was inactive. Besides, the inhibition in assay [5] was 87% (active); in [6] it was 54% (active); in assay [13] it was 18.4% (active).
Regarding `C=CCc1ccccc1OCC(CN1CCCCC1)OC(C)=O` (stereo not given), the result in [1], in [2], in assay [3], in assay [4], in assay [7] and in assay [8] was inactive. The call in [9], in assay [10], in assay [11], in assay [12], in assay [13] and in assay [14] was inactive. For the same compound, the result in assay [15] and in [16] was inactive. Moreover, the results for the inhibition in [5] and in [6] were 74% (active) and 43% (active), respectively.
As for `CC1CCN(CCOCCOc2ccccc2-c2ccccc2)CC1`, the outcome in assay [1], in assay [2], in [3], in assay [4], in assay [7] and in assay [8] was inactive. Also, the compound was classed as inactive in [9], in assay [10], in assay [11], in [12], in assay [14] and in assay [15]. Also, the result in [16] was inactive. Further, the values for the inhibition in assay [5], in assay [6] and in [13] were 101% (active), 57% (active) and 28.2% (active), respectively.
As for `CC1CCc2nc(NC(=O)CN3CCN(Cc4ccc5c(c4)OCO5)CC3)sc2C1` (stereo not given), the result in assay [1], in [2], in [3], in [4], in assay [6] and in assay [7] was inactive. Moreover, the outcome in assay [8], in assay [9], in [10], in assay [11], in [12] and in [14] was inactive. In addition, the result in assay [15] and in assay [16] was inactive. Also, the inhibition in [5] was 77% (active); in assay [13], 28.7% (active).
Turning to `COC(=O)c1ccc(CSc2nc3ccccc3c(=O)n2CC(C)C)o1`, the result in assay [1], in assay [2], in assay [3], in [4], in assay [7] and in [8] was inactive. Moreover, the compound was called inactive in assay [9], in assay [10], in assay [11], in [12], in assay [14] and in assay [15]. For the same compound, the result in [16] was inactive. Also, the inhibition in assay [5] is 82% (active); in assay [6], 41% (active); in [13], 39.8% (active).
As for `Cc1cc(-c2cn3ccccc3n2)c(C)n1-c1ccccc1`, the result in [1], in [2], in assay [3], in assay [4], in assay [7] and in [8] was inactive. The compound was called inactive in [9], in [10], in assay [11], in assay [12], in assay [13] and in [14]. Also, the result in assay [15] and in assay [16] was inactive. The inhibition in assay [5] was 101% (active); in assay [6] it was 40% (active).
For the compound `Cc1ccc(-n2cccn2)c(CN2CCCC(C(=O)c3ccc4c(c3)OCO4)C2)c1` (stereo not given), the result in [1], in [2], in assay [3], in assay [4], in assay [6] and in assay [7] was inactive. The result in assay [8], in assay [10], in assay [11], in [12], in assay [14] and in [15] was inactive. In addition, the result in [16] was inactive. For the same compound, the inhibition in [5] is 53% (active); in assay [9] it was 28% (active); in assay [13], 38% (active).
Regarding `OCCNCc1cc(Br)ccc1OCc1ccc(Cl)cc1Cl`, the result in assay [1], in assay [2], in [3], in [4], in assay [6] and in assay [7] was inactive. Besides, the result in [8], in assay [9], in assay [10], in assay [11], in assay [12] and in assay [14] was inactive. The outcome in [15] and in [16] was inactive. Besides, the inhibition in [5] was 49% (active); in [13] it was 24.9% (active).
Consider `CCOc1cc(CNCCCN2CCOCC2)cc(Br)c1OCc1ccccc1Cl`, for which the result in assay [1], in assay [2], in assay [3], in assay [4], in assay [6] and in assay [7] was inactive. Besides, the outcome in assay [8], in [9], in [10], in assay [11], in assay [12] and in assay [13] was inactive. In addition, the outcome in assay [14], in assay [15] and in assay [16] was inactive. The inhibition in assay [5] was 77% (active).
For `Brc1ccc(CN2C3=NCCCN3c3ccccc32)cc1`, the result in [1], in [2], in assay [3], in assay [4], in [7] and in assay [8] was inactive. For the same compound, the call in assay [9], in [10], in [11], in assay [12], in assay [14] and in [15] was inactive. The outcome in [16] was inactive. The inhibition in [5] is 96% (active); in assay [6], 75% (active); in [13] it was 9.36% (active).
Consider `Cc1cc(OCC(=O)Nc2ccc(N3CCN(C)CC3)cc2)ccc1Cl`, for which the result in assay [1], in assay [2], in assay [3], in [4], in [6] and in [7] was inactive. Besides, the result in [8], in assay [9], in assay [10], in assay [11], in assay [12] and in [13] was inactive. The result in assay [14], in assay [15] and in assay [16] was inactive. For the same compound, the inhibition in [5] was 79% (active).
`Cc1ccc(-n2nc(-c3cccs3)cc2C(=O)NCC2CCCO2)c(C)c1` (stereo not given): the result in assay [1], in assay [2], in assay [3], in assay [4], in [6] and in [7] was inactive. Besides, the result in [8], in [9], in assay [11], in [12], in [13] and in [14] was inactive. Moreover, the outcome in [15] and in assay [16] was inactive. Moreover, in assay [5], the inhibition is 79% (active). Also, the activation in assay [10] is 32% (active).
Consider `O=C(CN1CCCCC1)N=Nc1c(O)[nH]c2ccccc12`, for which the result in [1], in assay [2], in assay [3], in assay [4], in assay [6] and in assay [7] was inactive. Moreover, the result in assay [8], in assay [9], in assay [10], in assay [11], in [12] and in assay [14] was inactive. For the same compound, the outcome in [15] and in assay [16] was inactive. The inhibition is 80% (active) in assay [5] and 33.5% (active) in [13].
For `CCOc1c(Cl)cc(CNCC(O)c2ccccc2)cc1OC` (stereo not given), the result in [1], in assay [2], in assay [3], in [4], in assay [6] and in [7] was inactive. Further, the result in [8], in assay [9], in assay [10], in [11], in assay [12] and in [13] was inactive. In addition, the outcome in assay [14], in assay [15] and in assay [16] was inactive. In addition, in [5], the inhibition is 86% (active).
